# Data reported in ChEMBL document CHEMBL3433997, “St. Jude Leishmania screening dataset” (2016).
# Legend:
# Format in all cases: functional
# [1] = target: Solute carrier family 2, facilitated glucose transporter member 1 (Homo sapiens) (UniProt P11166); assay: ST_JUDE_LEISH: Cytotoxicity at 2uM final concentration against transgenic Leishmania Mexicana promastigotes LmGLUT1 that are glucose transport deficient and complemented with the human glucose transporter GLUT1. Activity is measured by DNA content using SYBR green in vitro
# Solute carrier family 2, facilitated glucose transporter member 1 (Homo sapiens), sequence (P11166 whole entry): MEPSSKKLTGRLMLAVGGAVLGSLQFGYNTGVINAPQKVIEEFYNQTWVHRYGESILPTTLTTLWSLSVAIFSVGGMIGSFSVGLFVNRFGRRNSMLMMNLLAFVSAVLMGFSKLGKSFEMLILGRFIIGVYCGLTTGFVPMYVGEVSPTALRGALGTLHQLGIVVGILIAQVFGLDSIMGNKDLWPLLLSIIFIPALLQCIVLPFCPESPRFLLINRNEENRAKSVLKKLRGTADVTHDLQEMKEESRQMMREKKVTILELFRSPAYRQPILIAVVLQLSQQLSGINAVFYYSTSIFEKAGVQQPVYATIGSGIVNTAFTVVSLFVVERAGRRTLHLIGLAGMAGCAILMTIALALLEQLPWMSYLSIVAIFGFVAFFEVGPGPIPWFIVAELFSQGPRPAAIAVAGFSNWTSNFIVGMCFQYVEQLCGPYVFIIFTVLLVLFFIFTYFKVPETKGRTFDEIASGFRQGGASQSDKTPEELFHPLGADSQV
# [2] = target: Hexose transporter 1 (Plasmodium falciparum) (UniProt O97467); assay: ST_JUDE_LEISH: Cytotoxicity at 2uM final concentration against transgenic Leishmania Mexicana promastigotes LmPfHT that are glucose transport deficient and complemented with the Plasmodium falciparum hexose transporter. Activity is measured by DNA content using SYBR green in vitro
# [3] = target: Glucose transporter (Leishmania mexicana) (UniProt O61059); assay: ST_JUDE_LEISH: Cytotoxicity at 2uM final concentration against transgenic Leishmania Mexicana promastigotes LmGT2 that are glucose transport deficient and complemented with the L. Mexicana glucose transporter 2. Activity is measured by DNA content using SYBR green in vitro
SMILES,inhibition [1] [%],inhibition [2] [%],inhibition [3] [%]
N#Cc1ccccc1Sc1ccccc1C(=O)Nc1ccc2ccccc2n1,7.84,11.5,7.12
Cc1cccc2nc(-c3cccc(-c4cccc(NC(=O)c5csnn5)c4)c3)[nH]c12,4.92,1.69,-0.76
Cc1ccc(OCC2CCN(c3ncc(C(=O)NC4CC4)cc3Cl)CC2)cc1,-0.74,-2.55,0.52
c1cncc(Oc2ccc(Nc3ccnc4cc(-c5cccc(CN6CCCCC6)c5)ccc34)cc2)c1,3.68,2.51,2.68
O=[N+]([O-])c1ccc(/C=N/Nc2cc(-c3ccccc3)nc3ccccc23)o1,9.16,7.41,5.71
Cc1c(CNCCCNc2cc(=O)c3ccccc3[nH]2)sc(C(F)F)c1Br,-0.36,-0.4,-1.09
NC(=O)c1cc2nc(NC3CCC3)nc(Nc3cccc4[nH]ncc34)c2[nH]1,-0.69,-0.16,-1.17
Cc1cc(CN2CCC(N3CC(c4ccccc4)(c4ccccc4)OCC3=O)C2)ccc1O (configuration not stated),0.59,0.87,-3.65
N#Cc1ccc2c(c1)CCN(CCC1CCC(NC(=O)c3cc4ccccc4[nH]3)CC1)CC2 (configuration not stated),8.94,5.71,6.21
O=C(NCCNc1ccnc2cc(Cl)ccc12)c1ccccc1F,-1.91,1.06,-0.19
CC(=O)Nc1cccc(C(=O)Nc2cccc(-c3ccc(-c4nc5cc(F)ccc5[nH]4)cc3)c2)c1,2.1,2.11,1.46
CC(C)(CNC(=O)C1CCN(CCOc2ccc(F)c(F)c2)CC1)c1nc(-c2ccc(Cl)c(O)c2)c(-c2ccncc2)[nH]1,4.62,4.16,5.08
O=C(N[C@H]1CCN(Cc2ccc(OCCN3CCNCC3)c(Br)c2)C1)c1ccc(Cl)c(Cl)c1,0.35,0.16,1.51
Cc1cccc(CNc2nc(C)cc(N[C@@H](Cc3ccccc3)C(=O)NC3CCCC3)n2)c1,16.1,12.4,7.72
CC(C)CNCc1cccc(-c2cccc(CN(CCN(C)C)C(=O)NCCc3ccccc3)c2)c1,-1.09,-0.75,-4.18
CCCC(=O)Nc1ccc(OCCCN(Cc2ccccc2OC(F)(F)F)c2ccc(C#N)c(C(F)(F)F)c2)cc1,3.69,9.22,5.47
O=C(/C=C/c1ccc(Cl)c(Cl)c1)NCCCCCCN1CCCN(C(=O)Nc2ccc(C(F)(F)F)cc2)CC1,2.54,2.95,2.88
COc1cc(F)c2ncc(Cl)c(C(O)CN3CCC(NC(=O)c4ccc5c(n4)NC(=O)CO5)CC3)c2c1 (configuration not stated),1.02,0.57,-1.35
COc1cc(Cc2cnc(N)nc2N)cc(OCC(C)(C)C(=O)O)c1OC,-1.6,-1.08,-0.23
CN1CCN(c2ccc(Nc3nccc(-c4c(-c5cccc(NC(=O)c6c(F)cccc6F)c5)nn5ccccc45)n3)cc2)CC1,21.9,17.8,4.51
CC(c1cccc(Nc2nccc(-c3c(-c4cccc(NC(=O)c5c(F)cccc5F)c4)nn4ccccc34)n2)c1)S(C)(=O)=O (configuration not stated),3.25,2.14,-0.68
COc1ccc2nccc([C@@H](O)CN3CCC(NCc4cc5cc(C)ccc5s4)CC3)c2c1,31.5,46,21.9
COc1ccc(-c2ccc(NC(=O)c3ccc(Cl)cc3)cc2)cc1CN1CCC(O)CC1,3.31,2.62,2.54

SMILES,inhibition [1] [%],inhibition [2] [%],inhibition [3] [%]
O=C(Nc1ccc(Cl)cc1)c1cc(Cl)cc2nc(C(F)(F)F)[nH]c12,9.28,15,9.44
Cc1cn(CC(=O)Nc2cccc(-c3cccc(-c4nc5cccc(C)c5[nH]4)c3)c2)c(=O)[nH]c1=O,4.43,3.47,5.03
CCN(CC)CCN(Cc1ccc(-c2ccc(C(F)(F)F)cc2)cc1)C(=O)Cn1c(CCc2c(F)cccc2F)nc(=O)c2ccccc21,4.96,4.88,5.59
COc1ccc(CNCc2ccsc2)cc1-c1ccc(S(=O)(=O)NCCN2CCCC2)c(C)c1,-0.35,-1.19,-4.07
CCNc1cc(C(=O)N[C@@H](Cc2ccccc2)[C@H](O)CNCCC(C)c2ccccc2)cc(N2CCCC2=O)c1 (some centres not stated),4.77,5.96,1.33
CCC1(CC)C(=O)N=C(N2CCCCC2)N(C)C1=O,19,14.2,5.99
O=C(CCCCCNC(=O)c1ccc(O)c(-c2ccc(Cl)c(Cl)c2)c1)NC1CCCCCC1,4.53,3.51,4.8
CCN(CC)CCN(CCN(CC)CC)c1ccc(-c2nc3cc(Cl)c(Cl)cc3[nH]2)cc1,15.8,16.3,7.03
c1ccc(CNCc2cccc(-c3ccc(-c4nc5ccccc5[nH]4)cc3)c2)cc1,6.45,4.96,7.51
Cc1ccccc1Oc1ccc(Nc2ccnc(Nc3cccc(C(N)=O)c3)n2)cc1C(F)(F)F,4.26,3.48,1.52
CC(=O)Oc1c(C2C=CCCC2)c(OC(C)=O)c2ccccc2c1OC(C)=O (configuration not stated),1.04,3.27,1.98
Cc1cccc2nc(-c3ccc(-c4cccc(NC(=O)c5ccncc5)c4)cc3)[nH]c12,0.03,-0.47,1.08
CCOc1cc(C=Cc2nc(O)c3ccccc3n2)cc(Cl)c1O,5.1,4.12,2.7
COc1cccc(CC(=O)N2CCC(n3c(C)nc4ccc(C)cc43)CC2)c1,1.58,1.46,1.1
CCOC(=O)CC[C@H](NC(=O)c1ccc(NS(=O)(=O)c2ccc(-c3cnc(N)[nH]c3=O)cc2)cc1)C(=O)OCC,4.2,5.08,4.7
COc1ccc2[nH]cc(C3CCN(CCC4CCN(C(=O)/C=C/c5ccc(Cl)c(Cl)c5)CC4)CC3)c2c1,2.88,1.24,1.93
CCCc1cn2c3c(cc(C(=O)N[C@@H](Cc4ccccc4)[C@H](O)CNC4CCOCC4)cc13)N(C)S(=O)(=O)CC2,0.07,1.26,-0.3
Cc1cc(CN2CC[C@H](NC(=O)c3ccc(Cl)c(Cl)c3)C2)ccc1OC1CCN(C)C1 (some centres not stated),-0.24,0.72,-0.09
NC(=O)c1cccc(C(=O)Nc2cccc(-c3cccc(-c4nc5cc(C(F)(F)F)ccc5[nH]4)c3)c2)c1,-0.51,0.13,0.83
Cc1cccc(CNc2nc(C)cc(NCCC(=O)NCc3cccc(F)c3)n2)c1,7.68,7.53,4.51
CN1CCN(CCCN(Cc2csc(-c3ccc(CNCc4ccccc4)cc3)n2)S(=O)(=O)c2cccc3cccnc23)CC1,0.74,5.92,4.06
Cc1cccc2nc(-c3cccc(-c4ccc(NC(=O)Nc5cccc(C#N)c5)cc4)c3)[nH]c12,2.14,2.03,-1.2
CCc1c(C)nc(-n2nc(C)cc2NC(=O)c2ccc(OC)cc2OC)[nH]c1=O,30.4,31.7,8.75

SMILES,inhibition [1] [%],inhibition [2] [%],inhibition [3] [%]
CN1CCCN(Cc2cccc(-c3ccc(NC(=O)c4ccc(Cl)cc4)cc3)c2)CC1,55.2,50.2,21.9
Cc1cc(C)c(O)c(-c2cc(C(=O)Nc3ccc(S(=O)(=O)N4CC(C)OC(C)C4)cc3)[nH]n2)c1 (configuration not stated),3.1,1.95,0.01
Cc1ccc(N(CCC(=N)N)Cc2ccccc2)cc1,8.97,3.59,4.68
CC(C)NCc1ccc(-c2ccc(NC(=O)c3ccc(Cl)cc3)cc2)cc1,19.7,16.2,16.1
Fc1ccc(C=NN=c2cc[nH]c3ccccc23)cc1,11.7,13.4,8.73
CCOC(=O)C1=C(C)N=c2sc(=Cc3cc(Cl)ccc3O)c(=O)n2C1c1cc(OC)c(OC)cc1Br (configuration not stated),7,6.74,11.5
CCN(CC)CCN(Cc1ccc(-c2ccc(C(F)(F)F)cc2)cc1)C(=O)Cn1c(CCc2cccc(F)c2F)nc(=O)c2sccc21,0.1,1.36,-0.22
COc1cc2nc(N3CCC(CNC(=O)c4cc5ccccc5s4)CC3)nc(N)c2cc1OC,11.8,11,10.4
O=C(Nc1cccc(CN2CCCN(CCc3ccccc3)CC2)c1)c1ccc(Cl)c(Cl)c1,8.79,8.5,-3.05
FC(F)(F)c1ccc2[nH]c(-c3cccc(-c4ccc(CNCc5cnn(-c6ccccc6)n5)cc4)c3)nc2c1,-0.1,0.61,2.19
Cc1cc(=NN=Cc2cccc(F)c2)c2cccc(C)c2[nH]1,2.24,3.31,0.78
CCCCCCCn1c2c(c(=N)c3c1CCC3)CCCC2,92,90.8,80.1
Nc1ccc(-c2nc3cc(C4=N[C@H]5CCCC[C@H]5N4)ccc3o2)cc1[N+](=O)[O-],3.44,1.57,-0.09
COc1ccc2c(c1)Nc1ccc(Cl)cc1C2N (configuration not stated),3.78,1.62,0.48
CCCCOc1ccc(-c2nc3ccccc3[nH]2)cc1,9.74,8.64,2.74
Cc1[nH]c(C)c(-c2ccc(OCCCCSc3ccncc3)cc2)c(=O)c1Br,8.71,6.45,8.94
CNCCNCc1cccc(-c2ccc(-c3nc4ccccc4[nH]3)cc2)c1,-1.56,0.67,-0.51
Oc1ccc(CCNc2nc(NCCCOc3cccc(CN4CCCCC4)c3Cl)nc(N3CCNCC3)n2)cc1,3.62,1.93,3.74
CC(CN1CCN(C)CC1)C(=O)Nc1cccc(-c2cccc(-c3nc4cc(F)ccc4[nH]3)c2)c1 (configuration not stated),6.87,5.83,5.91
COc1cc(NC(=O)c2cc([N+](=O)[O-])ccc2NC(=O)CNC2CCCCC2C)cc(OC)c1 (configuration not stated),7.57,2.04,1.96
O=C(Nc1ccccc1Cc1ccccc1)c1ccccc1C(F)(F)F,6.25,1.68,2.61
O=C(Nc1c(F)cccc1F)c1cccc(-c2nn3ccccc3c2-c2ccnc(Nc3cccc(-c4cnco4)c3)n2)c1,12.2,4.66,1.5
Cc1cc(N[C@@H](Cc2ccccc2)C(=O)Nc2ccccc2)nc(Nc2ccccc2)n1,5.97,5.91,-0.05
